IL-1B inflam inh: qHTS for Inhibitors of Inflammasome Signaling: IL-1-beta AlphaLISA Primary Screen | 360,000 compounds, 4.7% hits | activity change, % at 57.5 µM | THP-1 LPS/ATP IL-1B secretion, AlphaLISA, 16 h; hits give low values; in the data active = activity change below about -50%; inconclusive = mostly about -30% to -49%
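Secreted IL-1B measured by AlphaLISA bead assay after 16 h compound exposure of THP-1 cells; compounds (final up to 57.5 uM) added 1 h before LPS (250 ng/mL) and ATP (1.25 mM) stimulation; lower signal means less secretion.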
TDP1 cell noCPT: qHTS for Inhibitors of human tyrosyl-DNA phosphodiesterase 1 (TDP1): qHTS in cells in absence of CPT; Potency, µM (doses to about 46.2 µM), hits mostly inhibitors; DT40 Tdp1-/- hTDP1 cells, no CPT, ATP luminescence, 48 h; AID 686978, 2013; 420,000 compounds, 15% hits; also: nearly all actives have a fitted effect of over 55% in size
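Growth of hTDP1-complemented DT40 Tdp1-knockout cells is measured by ATP luminescence after at least 48 hr compound exposure at 37 °C, with DMSO substituting for the 20 nM CPT used in the parallel screen.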
TDP1 cell CPT: qHTS for Inhibitors of human tyrosyl-DNA phosphodiesterase 1 (TDP1): qHTS in cells in presence of CPT; chicken DT40 Tdp1-/-;hTDP1 cells + 20 nM CPT, ATP luminescence, 48 h; Potency, µM (top dose mostly 46.2 µM), most hits filed as inhibitors; 420,000 compounds, 12% hits; also: nearly all actives have a fitted effect of over 55% in size
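Chicken DT40 Tdp1-/- cells stably complemented with human TDP1 were seeded at 400 cells/well in medium containing 20 nM camptothecin, exposed to pin-transferred compounds, and grown at 37 °C for at least 48 hr. Viability was read as ATP luminescence.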
HT1080-NT tox: qHTS for induction of synthetic lethality in tumor cells producing 2HG: qHTS for the HT-1080-NT fibrosarcoma cell line; HT-1080-NT fibrosarcoma viability, CellTiter-Glo ATP luminescence, 48 h; Potency, µM (titrated, usually from 46.1 µM), most hits filed as cytotoxic; 360,000 compounds, 1.6% hits;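 also: NT is the 2HG producing partner of a matched IDH1 knockdown line; nearly all actives have a fitted effect of over 55% in size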
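750 cells/well, RPMI + 5% FBS; 2 h settle, compound pin-transfer, 48 h at 37 degrees C. CellTiter-Glo 10 min RT, luminescence. Normalized to DMSO and media-only wells.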
HT1080 IDH1KD tx: qHTS for induction of synthetic lethality in tumor cells producing 2HG: qHTS for the HT-1080-IDH1KD cell line | HT-1080 IDH1 knockdown viability, ATP luminescence, 48 h | Potency, µM (doses to about 46.1 µM), usual class: cytotoxic | 360,000 compounds, 2% hits | AID 686971, 2013
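In this qHTS, HT-1080 cells depleted of IDH1 are exposed for 48 h at 37 °C to compound titrations. Toxicity is scored from CellTiter-Glo luminescence, with DMSO as full viability and medium alone as none.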
Numbers stand for hits; n = inactive; u = inconclusive; x = not tested or not shown; [ ] = remark or other dose. Hits are enriched below; roughly 19% of the tested compounds scored in any of these assays. Unless noted, calls follow the shape of the dose curve; as a rule, active = well fitted curve in the direction sought with a large enough effect; inconclusive = small, poorly fitted or top-dose-only effect, or another doubt; inactive = no such curve, though single readings can be large; an effect the other way counts as inactive or inconclusive.

SMILES	IL-1B inflam inh	TDP1 cell noCPT	TDP1 cell CPT	HT1080-NT tox	HT1080 IDH1KD tx
CN1CCN(c2ncc3ncc(=O)n(CCC#N)c3n2)CC1	x	n	n	x	x
Cc1nnc2c(N3CCN(c4ccccc4F)CC3)nc3ccccc3n12	x	n	n	x	x
Clc1cccc(Cl)c1/C=C/c1nc2ccccc2[nH]1	n	16µM	u	u	u
COc1cc(NC(=O)Nc2nnc([C@H]3C[C@H](O)[C@@H](CO)O3)s2)cc(OC)c1	n	n	n	n	n
COc1ccc(/C=N/NC(=O)c2ccoc2C)cc1OC	n	n	n	n	n
Cc1ccccc1C(=O)Nc1ccnn1C1CCN(C(C)Cc2ccccc2F)CC1 (stereo unspecified)	n	n	23.1µM	n	n
COc1cccc(C(=O)Nc2nc(SCc3ccc(Cl)cc3)n[nH]2)c1	n	n	n	n	n
CC(=O)Nc1nc(-c2cccc3ccccc23)cs1	n	u	15µM	n	n
O=C(CCN1CCC2CCC(C2)C1)c1ccc(F)cc1 (stereo unspecified)	n	2.91µM	3.26µM	n	n
Cc1cc(SCC(=O)c2ccccc2)n2ncc(-c3ccccc3)c2n1	n	7.3µM	u	n	n
CC12CCC(=O)C=C1C(O)CC1C2CCC2(C)C1CCC2(O)C(=O)CO (stereo unspecified)	n	n	u	n	n
CC(=O)N1c2ccc(S(=O)(=O)N(C)CC(=O)NCc3ccccc3)cc2CC1C (stereo unspecified)	n	n	n	n	n
Cc1cc(O)c(C(C)C)cc1N=Cc1ccccc1[N+](=O)[O-]	n	3.3µM	5.2µM	u	16µM
O=C(NNC(=O)c1ccc2ccccc2c1)c1cccc(Cl)c1	n	n	n	n	n
Cc1nc2oc3ccc(F)cc3c(=O)c2cc1C(=O)NC(C)(C)C	n	n	n	n	n
Cc1cc(Br)cn2c(Cc3ccccc3)c(-c3cccc(Br)c3)nc12	n	u	u	n	n
CCNC(C(=O)c1c[nH]c2c(CC)cccc12)c1ccccc1 (stereo unspecified)	-57	u	u	u	u
O=c1nc2sc3ccccc3n2c(=O)n1-c1cccc(Cl)c1	n	u	u	n	n
Cc1ccccc1C(=O)OC1OC(=O)C(Cl)=C1N1CCOCC1 (stereo unspecified)	n	n	n	n	n
O=C(CNC(=O)c1ccco1)N/N=C/c1ccc(O)cc1O	n	u	u	n	n
O=C(COC(=O)/C=C/c1ccccc1)NC1CCCCCC1	n	n	n	n	n
COc1ccc(C2C(C#N)=C3NC(=O)c4c(sc5c4CCCCC5)N3C3=C2C(=O)CC(C)(C)C3)cc1 (stereo unspecified)	n	23.1µM	16.4µM	u	u
Cc1nc(NC(=O)CN2CC(C)OC(C)C2)sc1C(=O)N(C)C (stereo unspecified)	n	n	n	n	n
Fc1cccc(Cl)c1CNc1ccc(N2CCCC2)cc1	n	9.2µM	2.31µM	u	n
CCOC(=O)c1sc(-c2ccccc2)cc1N	n	n	n	n	n
SMILES	IL-1B inflam inh	TDP1 cell noCPT	TDP1 cell CPT	HT1080-NT tox	HT1080 IDH1KD tx
O=C(C1CCCO1)N1CCN(C(=S)Nc2ccc(Cl)cc2)CC1 (stereo unspecified)	n	n	n	n	n
COc1ccc(C(C)=O)cc1CSc1nnc(Nc2c(C)cccc2C)s1	n	u	21µM	n	n
O=C1CC(c2ccccc2)Cc2[nH]c(=O)c(C(=O)O)cc21 (stereo unspecified)	x	n	n	x	x
CC(=O)N1CCN(C(=O)COc2ccccc2C(=O)Nc2ccccc2)CC1	n	n	n	n	n
CC[C@]12c3[nH]c4ccc(Cl)cc4c3CCN1C(=O)[C@@H](CC(=O)NCC13CC4CC(CC(C4)C1)C3)C[C@@H]2C(=O)N1CCN(C(=O)c2ccco2)CC1	n	13µM	u	u	18µM
CC(C)C#Cc1cnc2c(c1)C(=O)N([C@H](C)CO)C[C@@H](C)[C@H](CN(C)C(=O)Nc1ccccc1F)O2	n	u	u	n	n
CCN(CC)c1ccc(/C=N/NC(=O)OC)c(O)c1	n	25.9µM	u	n	n[9.24 µM]
O=C(c1cccs1)N(Cc1cc2ccccc2[nH]c1=O)c1ccccc1	n	10µM	13µM	n	n
Nc1ccc(Oc2ccc3nc(-c4ccccc4)c(-c4ccccc4)nc3c2)cc1	-58	21µM	u	n	n
COC(=O)C1=C(C(=O)OC)[C@@H]2N(C)c3ccc(OC)cc3[C@@]23C[C@@H](C(=O)OC)N(C(=O)c2cccs2)C3=N1	n	n	n	n	n
CCN(CC)C(=O)Cn1c(=O)cc(C)c2c(C)nn(-c3cccc(Cl)c3C)c21	x	12µM	15µM	x	x
O=C(O)c1cc(-n2c(/C=C\c3ccc(F)cc3)nc3ccccc3c2=O)ccc1Cl	x	21µM	15µM	x	x
CC1CCC(NC(=O)c2ccc(CS(=O)(=O)c3ccc(Cl)cc3)o2)CC1 (stereo unspecified)	x	18µM	18µM	x	x
CCOc1ccccc1/C=N/NC(=O)c1c(C)nc2ccc(Br)cn12	n	n	n	n	n
O=[N+]([O-])c1ccccc1S(=O)(=O)Oc1ccccc1/C=N/n1cnnc1	n	16µM	u	n	n
CC(C)Nc1nc(Nc2ccc(F)cc2)c2sccc2n1	n	u	26µM	n	n
COc1ccc(CNC(=O)c2ccc3[nH]c(C)c(C)c3c2)c(OC)c1	x	u	n	x	x
CCCNC(=O)c1ccccc1NC(=O)CN(c1ccccc1OCC)S(C)(=O)=O	n	n	n	n	n
Cc1ccc2cc3c(NC(=O)c4ccco4)nn(C)c3nc2c1	n	u	n	n	n
Cc1cccc(Cn2c(SCc3ccc(C(=O)NCc4cccs4)cc3)nc3ccncc32)c1	x	23.1µM	u	x	x
CCOc1ccc(NC(=O)Nc2nc(SCC)ns2)cc1	n	u	u	n	n
Cc1cc(C)c2c(=O)n3c(nc2c1)C(Cc1ccccc1)NC(=O)c1cccnc1-3 (stereo unspecified)	n	20.6µM	u	n	u
COc1cc(C)ccc1OCc1cc(C(=O)NC(c2ccccn2)C(F)(F)F)no1 (stereo unspecified)	n	u	0.651µM	n	n

High-throughput results (PubChem)
